Measured values published in PubChem BioAssay (NCI).
About 83,000 compounds went through this panel and 20% of them were active in at least one assay; those are over-represented in the sample as a whole.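 The test compound was applied at a single concentration to cells in 96-well plates for 48 hours, and percent growth was recorded.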 Unmarked numbers belong to inactive results. The source made the active and inactive calls. Rule for the calls: active = growth percent below 10; inactive = the rest.

system: 786-0 renal; assay: NCI-60 one-dose screen, 48 h (100 = growth as untreated, 0 = no growth, -100 = all killed); conditions: 10 µM unless noted

SMILES	growth
COc1cc2oc(-c3cccc(C(=O)Nc4cccc([N+](=O)[O-])c4)c3)cc(=O)c2c(OC)c1OC	-22.9% (active)
COc1cc2c(c(OC)c1OC)C(=O)CC(c1cccc(NC(=O)c3cc(N)ccc3Cl)c1)O2 (centres undefined)	84.7%
CCOC(=O)/C=C/c1cccc2c1C(=O)NC(C)(c1cc3cc(Cl)ccc3oc1=O)N2 (centres undefined)	31.4%
CC(C)c1ccc2c(N)c(C(=O)Nc3cccc(C(F)(F)F)c3)sc2n1	67.9%
O=C(C1=CNC(=S)NC1c1ccc(O)cc1)c1cc2ccccc2oc1=O (centres undefined)	109%
COc1cc(-c2cc(-c3cccc(OCC(=O)O)c3)[nH]c(=O)c2C#N)cc(OC)c1OC	95.8%
COc1cccc(-c2nc(Nc3ccc(S(N)(=O)=O)cc3)c3ccccc3n2)c1	5.42% (active)
N#Cc1c(-c2ccc(Cl)cc2)nc2n[nH]c(-c3ccc(Cl)cc3)c2c1-c1ccc(C(F)(F)F)cc1	-3.14% (active)
CC12CC[C@@H]3[C@]4(C)COC(c5cn[nH]c5-c5ccc(Br)cc5)O[C@@H]4CC[C@@]3(C)[C@@H]1CC(C1=CCOC1=O)O2 (some centres undefined)	62.3%
CC1=C(C(=O)OCc2ccccc2)C(c2c(O)cc(O)cc2O)n2c(nc3ccccc32)N1 (centres undefined)	49.4%
COc1ccc2[nH]c(O)c(N=NC(=O)Cn3c(-c4ccccc4)nc4cc(C)ccc43)c2c1	4.55% (active)
C=C1CC[C@@H]2[C@]3(C)COC(c4cn(-c5ccccc5)nc4-c4ccccc4)O[C@@H]3CC[C@@]2(C)[C@@H]1C/C=C1/C(=O)OC[C@H]1O (some centres undefined)	-61.3% (active)
CN(C)CCCNC(=O)c1cc(NC(=O)c2cc(NC(=O)c3ccc(/C=C/c4ccccc4)cc3)cn2C)cn1C	42.3%
O=C(NNc1ccccc1)n1c(=O)c2ccccc2c(=O)n1-c1ccccc1	92.5%
C(=C\c1cc(/C=C/c2ccccc2)c2ccccc2n1)/c1ccccc1	80.7%
COc1cc2c(c(OC)c1OC)C(=O)CC(c1cccc(NC(=O)c3cc([N+](=O)[O-])ccc3Cl)c1)O2 (centres undefined)	25.1%
O=c1c2ccccc2nc(-c2ccccc2)n1/N=C/c1ccc2ccccc2c1	53%

SMILES	growth
CC(/C=C1\SC(=S)N(CCCC(=O)NC(CC(C)C)C(=O)O)C1=O)=C\c1ccccc1 (centres undefined)	93.4%
CCOc1ccc(C(=O)NC(=S)Nc2ccc(S(N)(=O)=O)cc2)cc1	99% [100 µM]
O=C(CCN1C(=O)/C(=C/c2ccc(F)cc2)SC1=S)N1CCOCC1	67.1%
CC1(C)CC[C@]2(C(=O)Nc3ccc(F)cc3)CC[C@]3(C)C(=CCC4[C@@]5(C)C[C@@H](O)[C@H](O)[C@@](C)(CO)C5CC[C@]43C)C2C1 (some centres undefined)	51.1%
NS(=O)(=O)c1ccc(-n2cc(-c3cccc(NC(=O)c4cc(C(F)(F)F)cc(C(F)(F)F)c4)c3)nn2)cc1	44.2%
COc1cc(C2CC(c3cc(OC)c(OC)c(OC)c3)=NN2c2ccccc2)ccc1OCc1ccc(C)cc1 (centres undefined)	102%
Cc1ccc2c(N)c(C(=O)Nc3ccc(-c4ccccc4)cc3)sc2n1	69.3%
C=C1CCC2C3(C)COC(c4ccccc4F)OC3CCC2(C)C1CC(O)C1=CCOC1=O (centres undefined)	14.7%
COc1ccc(-c2nnc3ccc(N/N=C/c4ccc(C)cc4)nn23)cc1	56.9%
COc1cc(-c2ccc(/C=N/NC(=O)c3[nH]c4ccc(Br)cc4c3-c3ccccc3)o2)cc(OC)c1OC	67.2%
COc1ccc2c(c1)c(-c1cc3nc(-c4cn(C)c5ncccc45)cc(N)n3n1)cn2C	-92% (active)
O=C(COc1ccc(NC(=O)Nc2ccccc2)cc1)N=Nc1c(O)[nH]c2ccc([N+](=O)[O-])cc12	16.7%
CCCCCCn1c(O)c(N=Nc2nc(-c3cc4ccccc4oc3=O)cs2)c2ccccc21	-64.8% (active)
COc1ccc(NC(=O)Cn2c3c(sc2=O)[C@H]2[C@@H](O)[C@@H](O)[C@H](O)[C@@H]2CS3)cc1	104%
CCCCc1c(Nn2cnnn2)no[n+]1[O-]	56.2%
CN1CCN(/C(=N\c2sc(-c3ccccc3)nc2-c2ccccc2)c2ccccc2)CC1	78.7%
C=C1CC[C@@H]2[C@]3(C)COC(c4cn[nH]c4-c4ccccc4)O[C@@H]3CC[C@@]2(C)[C@@H]1C/C=C1/C(=O)OCC1O (some centres undefined)	-72.8% (active)
